The source of these data is PubChem BioAssay.

The nature of test [1]: E. coli DRC41 culture turbidity changes, primary screen, E. coli filamentation inducer project, strain DRC41, OD650, 48 h (AID 1152).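 Further: E. coli MC1000 strain DRC41 lacking acrAB efflux pump and sulA.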 As to conditions: E. coli DRC41 (acrAB sulA), higher = more signal, called active from +8 up or from −8 down.
A short description of test [2]: small-molecule binders of probe aLefty1, primary screen, biochemical, small-molecule microarray, 635/667 nm fluorescence (AID 1153).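 Further: score merges spot fluorescence with signal-to-noise ratio from the scanned slide images.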 The following applies: higher = more signal.
The nature of test [3]: PSAC antagonists in infected red cells, primary screen, cell-based, P. falciparum Indochina, OD700, 1 h (AID 1154). As to conditions: P. falciparum Indochina infected RBC osmotic lysis, higher = more signal, called active from +8 up or from −8 down.
Test [4] in a line: PSAC antagonists in infected red cells, primary screen, cell-based, P. falciparum Indochina, OD700, 2 h (AID 1155).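 Further: lysis reports solute entry through the parasite surface anion channel PSAC; channel blockers reduce lysis of infected cells.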 The following applies: P. falciparum Indochina infected erythrocytes, osmotic lysis OD700; higher = more signal, called active from +8 up or from −8 down.
Test [5] is described as follows: osmotic lysis modulators in infected erythrocytes, primary screen, PSAC antagonist project, cell-based, P. falciparum Indochina, OD700, 3 h (AID 1156). The following applies: higher = more signal, called active from +8 up or from −8 down.
The nature of test [6]: PSAC antagonists in infected red cells, primary screen, cell-based, P. falciparum Indochina, OD700, 18 h (AID 1157). As to conditions: P. falciparum Indochina infected erythrocytes, osmotic lysis OD700, 18 h; higher = more signal, called active from +8 up or from −8 down.
A short description of test [7]: modulators of S6 phosphorylation in cells, primary screen, cell-based, A549, cytoblot, luminescence, serum-stimulated (AID 1158).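 Further: serum-stimulated A549 lung adenocarcinoma cells; signal is phosphorylated S6 detected by cytoblot immunostaining with HRP secondary.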 As to conditions: A549 phospho-S6 cytoblot, 5 h, higher = more signal.
The target in test [8] is NADPH oxidase 2 (Homo sapiens) (UniProt P04839). In words: NOX2-dependent H2O2 signal modulators, primary screen, NOX inhibitor project, cell-based, HEK293-NOX2, PMA-stimulated, Amplex Red fluorescence (AID 1159). Further: test concentration not given here. As to conditions: 45 min, higher = more signal, called active from +8 up or from −8 down.
In test [9] the target is NADPH oxidase 4 (Homo sapiens) (UniProt Q9NPH5). Nature of the test: NOX4-dependent H2O2 signal modulators, primary screen, NOX inhibitor project, cell-based, HEK293-NOX4, tetracycline-induced, Amplex Red fluorescence (AID 1160). The following applies: 45 min, higher = more signal, called active from +8 up or from −8 down.
Test [10] addresses NADPH oxidase 5 (Homo sapiens) (UniProt Q96PH1). In words: NOX5-dependent H2O2 signal modulators, primary screen, NOX inhibitor project, cell-based, HEK293-NOX5, Amplex Red fluorescence (AID 1161). As to conditions: HEK293-NOX5, ionomycin, 45 min, higher = more signal.
Test [11] in a line: A549 cell viability effects, profiling panel, calcein-AM fluorescence, 48 h, basal (AID 1162). Further: test concentration not given here. The following applies: higher = more signal.
Test [12] can be described thus: adipocyte viability effects, profiling panel, cell-based, 3T3-L1 adipocytes, calcein-AM fluorescence, 48 h, basal (AID 1163). Further: test concentration not given here. As to conditions: 3T3-L1 adipocytes viability, higher = more signal.
Test [13] can be described thus: HepG2 cell viability effects, profiling panel, calcein-AM fluorescence, 48 h, basal (AID 1164). Further: test concentration not given here. The following applies: higher = more signal.
Test [14] is described as follows: MM1S cell viability effects, profiling panel, calcein-AM fluorescence, 48 h, basal (AID 1165).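 Further: viability of MM1S multiple myeloma cells under basal unstimulated conditions; test concentration not given here.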 As to conditions: higher = more signal.
A short description of test [15]: basal RPMI8226 viability, no added stimulus, profiling panel, cell-based, calcein-AM fluorescence, 48 h, PK04 Diversity Set (AID 1166).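 Further: cells grown under basal conditions without added stimulus; test concentration not given here.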 The following applies: RPMI8226 myeloma viability, higher = more signal.
Test [16] in a line: basal HepG2 mitochondrial membrane potential changes, profiling panel, cell-based, JC-1 fluorescence, 24 h, 100 nL compound (AID 1167). Further: test concentration not given here. The following applies: higher = more signal.
A short description of test [17]: basal 3T3-L1 adipocyte mitochondrial potential changes, profiling panel, cell-based, JC-1 fluorescence, 3T3-L1 adipocytes, 24 h, 100 nL compound (AID 1168). Further: test concentration not given here. The following applies: JC-1 mitochondrial fluorescence, higher = more signal, called active from +8 up or from −8 down.
A short description of test [18]: basal RPMI8226 mitochondrial membrane potential changes, profiling panel, cell-based, JC-1 fluorescence, 24 h, 100 nL compound (AID 1169). Further: test concentration not given here. The following applies: RPMI8226 myeloma, JC-1 mitochondrial potential fluorescence, higher = more signal.
Test [19] in a line: basal MM1S mitochondrial membrane potential changes, profiling panel, cell-based, JC-1 fluorescence, 24 h, 100 nL compound (AID 1170). Further: test concentration not given here. As to conditions: higher = more signal.
The nature of test [20]: A549 lung cancer cell viability effects, profiling panel, resazurin fluorescence, 24 h, PK04 Diversity Set (AID 1171). Further: test concentration not given here. The following applies: higher = more signal, called active from +8 up or from −8 down. On the technique in general: Resazurin is reduced to fluorescent resorufin, in cell work by metabolically active cells.

Active and inactive are the calls of the source.

Sequence of NADPH oxidase 5 (Homo sapiens) (Q96PH1 whole entry, looked up): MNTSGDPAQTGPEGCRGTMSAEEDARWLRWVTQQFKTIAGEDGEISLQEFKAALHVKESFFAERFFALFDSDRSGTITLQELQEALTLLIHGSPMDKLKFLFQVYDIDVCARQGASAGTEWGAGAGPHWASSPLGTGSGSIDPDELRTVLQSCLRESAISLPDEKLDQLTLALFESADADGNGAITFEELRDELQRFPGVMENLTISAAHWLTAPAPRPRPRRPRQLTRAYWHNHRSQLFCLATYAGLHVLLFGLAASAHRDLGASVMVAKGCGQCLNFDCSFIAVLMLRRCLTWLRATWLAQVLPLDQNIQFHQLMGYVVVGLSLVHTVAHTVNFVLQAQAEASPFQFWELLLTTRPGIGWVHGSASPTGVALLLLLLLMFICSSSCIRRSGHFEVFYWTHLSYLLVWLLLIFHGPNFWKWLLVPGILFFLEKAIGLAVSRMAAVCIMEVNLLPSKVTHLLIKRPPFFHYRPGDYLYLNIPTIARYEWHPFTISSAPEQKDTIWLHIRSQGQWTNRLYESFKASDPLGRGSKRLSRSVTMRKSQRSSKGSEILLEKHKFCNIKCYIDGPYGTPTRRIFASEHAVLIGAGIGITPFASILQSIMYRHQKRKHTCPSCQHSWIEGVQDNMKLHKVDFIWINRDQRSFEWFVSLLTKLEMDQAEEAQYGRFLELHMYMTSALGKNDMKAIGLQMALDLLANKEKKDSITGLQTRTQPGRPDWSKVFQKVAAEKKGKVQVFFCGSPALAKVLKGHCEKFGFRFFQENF
Sequence of NADPH oxidase 4 (Homo sapiens) (Q9NPH5 whole entry, looked up): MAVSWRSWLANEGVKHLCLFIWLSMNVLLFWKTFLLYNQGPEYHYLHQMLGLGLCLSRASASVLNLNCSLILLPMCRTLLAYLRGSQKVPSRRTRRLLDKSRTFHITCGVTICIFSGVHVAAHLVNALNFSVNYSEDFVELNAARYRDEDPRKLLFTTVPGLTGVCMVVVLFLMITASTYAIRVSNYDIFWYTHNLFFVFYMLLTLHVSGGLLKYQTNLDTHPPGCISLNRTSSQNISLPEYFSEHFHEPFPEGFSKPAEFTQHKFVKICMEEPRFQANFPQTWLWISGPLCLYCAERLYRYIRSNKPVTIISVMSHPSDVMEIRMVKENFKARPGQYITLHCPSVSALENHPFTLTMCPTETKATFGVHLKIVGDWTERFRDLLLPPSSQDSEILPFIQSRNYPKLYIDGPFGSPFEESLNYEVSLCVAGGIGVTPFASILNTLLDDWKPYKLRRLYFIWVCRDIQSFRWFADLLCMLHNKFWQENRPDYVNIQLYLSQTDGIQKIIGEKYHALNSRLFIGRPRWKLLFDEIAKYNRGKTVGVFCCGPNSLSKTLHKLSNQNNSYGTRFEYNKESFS
Sequence of NADPH oxidase 2 (Homo sapiens) (P04839 whole entry, looked up): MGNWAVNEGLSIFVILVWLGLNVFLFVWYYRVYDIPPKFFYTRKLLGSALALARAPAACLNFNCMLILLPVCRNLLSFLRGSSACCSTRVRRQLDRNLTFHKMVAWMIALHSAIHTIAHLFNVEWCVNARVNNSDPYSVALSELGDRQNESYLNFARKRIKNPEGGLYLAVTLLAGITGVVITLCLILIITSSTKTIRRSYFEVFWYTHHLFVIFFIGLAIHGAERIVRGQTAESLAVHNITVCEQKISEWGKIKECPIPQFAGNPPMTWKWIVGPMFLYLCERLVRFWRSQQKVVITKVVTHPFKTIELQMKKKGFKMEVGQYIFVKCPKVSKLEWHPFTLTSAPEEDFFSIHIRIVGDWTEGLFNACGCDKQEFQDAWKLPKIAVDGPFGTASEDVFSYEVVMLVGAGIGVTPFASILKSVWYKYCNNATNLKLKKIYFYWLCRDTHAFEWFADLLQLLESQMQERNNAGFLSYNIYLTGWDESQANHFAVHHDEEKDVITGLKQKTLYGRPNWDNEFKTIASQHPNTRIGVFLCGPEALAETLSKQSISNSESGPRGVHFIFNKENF

`COC(=O)[C@@]1(Cc2ccccc2)[C@H]2c3cc(C(=O)N(C)C)n(Cc4c(-c5ccccc5)noc4C)c3C[C@H]2CN1C(=O)c1ccccc1`: the z-score in test [1] was -2.11 (inactive); in test [3], 2.98 (inactive); in test [4], 1.2 (inactive); in test [5] it was 0.57 (inactive); in [6], 1.11 (inactive); in test [7] it was -0.505. Moreover, the z-score in test [8] is 0.931 (inactive); in test [9], 1.32 (inactive); in [10], 1.1; in [11], -0.914; in test [12] it was -1; in test [13], -1.41. For the same compound, the z-score in test [14] is -1.05; in test [15] it was -1.09; in test [16], 2.14; in test [17], -1.05 (inactive); in [18], 0.168; in test [19], -0.822. Besides, the z-score in test [20] is -0.702 (inactive). Moreover, the composite z-score in [2] was 0.324.
For `Cc1ccc(S[C@]2(C(=O)NCC(C)C)CC(=O)N(Cc3ccccc3)[C@@H]2c2ccc(CO)cc2I)cc1`, the z-score in [1] is -0.668 (inactive); in [3], 10.6 (active); in test [4] it was 1.16 (inactive); in test [5] it was 0.448 (inactive); in test [6], 0.598 (inactive); in test [7], -0.36. The z-score in [8] was 1.09 (inactive); in test [9], -2.23 (inactive); in test [10] it was 0.489; in [11], 0.715; in test [12], 0.752; in test [13], 0.38. The z-score in test [14] is -2.1; in [15], -2.73; in test [16] it was -0.329; in test [17] it was -1.23 (inactive); in [18], -0.813; in [19], -0.528. Moreover, in test [20], the z-score was 0.999 (inactive). In test [2], this compound gave a composite z-score of 0.0597.
Regarding `CC(C)C[C@@H]1NC(=O)[C@@H]2C[C@H](C(=O)NCCCCCC[N+](C)(C)C)[C@H](c3ccc(O)cc3)N2C1=O`, the z-score was 0.55 (inactive) in test [1]; 3.47 (inactive) in test [3]; 0.637 (inactive) in test [4]; -1.96 (inactive) in test [5]; 0.227 (inactive) in [6]; -0.274 in test [7]. For the same compound, the z-score in [8] was 0.994 (inactive); in test [9], 0.763 (inactive); in test [10], 0.75; in test [11] it was -0.633; in [12], -0.77; in test [13] it was 0.145. Moreover, the z-score in [14] was 0.305; in [15], 0.996; in [16] it was -0.595; in test [17], 0.566 (inactive); in [18] it was -0.815; in [19], -0.39. The z-score in test [20] was 0.0131 (inactive). In [2], this compound gave a composite z-score of 0.127.
With `COc1cccc(C(=O)O[C@H]2CC[C@]3(C)C4=C(CCC3C2(C)C)[C@]2(C)CC[C@H]([C@H](C)CCCC(C)C)[C@@]2(C)CC4)c1` (stereo not given in full), the z-score is 3.47 (inactive) in test [1]; -0.264 (inactive) in [3]; -0.611 (inactive) in test [4]; -0.306 (inactive) in test [5]; -1.63 (inactive) in [6]; 0.801 in [7]. The z-score in test [8] is -0.606 (inactive); in [9], 0.0302 (inactive); in test [10], 0.689; in test [11] it was 0.583; in test [12], 0.146; in [13], 0.689. Besides, the z-score in test [14] was -0.56; in test [15], 0.241; in test [16] it was 1.28; in test [17] it was 0.387 (inactive); in [18], -0.0502; in [19], -1.49. Further, the z-score in test [20] was 0.479 (inactive). In test [2], the composite z-score came to 0.0752.
As for `COCCOC(=O)N1C(=O)[C@@]2(c3cc(C#CC4=CCCCC4)ccc31)[C@H](C(=O)N1CCc3cc(OC)c(OC)cc3C1)[C@H]1C(=O)O[C@H](c3ccccc3)[C@H](c3ccccc3)N1[C@@H]2c1ccccc1OCCO`, the z-score in test [1] was 0.585 (inactive); in test [3], 2.4 (inactive); in test [4] it was 0.876 (inactive); in test [5] it was 0.827 (inactive); in test [6], 0.703 (inactive); in test [7] it was -0.113. Besides, the z-score in test [8] is 1.72 (inactive); in test [9], 0.58 (inactive); in test [10] it was 1.99; in test [11] it was 0.145; in test [12] it was 0.299; in test [13], 0.274. Also, the z-score in test [14] was -1.37; in test [15] it was -1.06; in [16], 0.0701; in test [17] it was 2.17 (inactive); in test [18] it was -0.701; in test [19], -0.72. Besides, in test [20], the z-score is 0.267 (inactive). In test [2], this compound registered a composite z-score of -0.012.
On to `O=C(CS)NCCCCCCNC(=O)[C@H]1C[C@H]2C(=O)NCC(=O)N2[C@H]1c1ccc(O)cc1`, for which the z-score in test [1] is -0.618 (inactive); in test [3], 2.33 (inactive); in test [4], 0.141 (inactive); in test [5], -2.02 (inactive); in test [6], 0.23 (inactive); in test [7], -0.598. The z-score in test [8] was 1.45 (inactive); in test [9], 0.407 (inactive); in test [10], -0.391; in test [11], 0.324; in test [12], 0.277; in [13], 0.555. The z-score in [14] is -0.31; in test [15] it was 0.325; in test [16], -0.32; in [17], -0.607 (inactive); in test [18], -0.645; in test [19] it was -0.459. In addition, the z-score in test [20] is -0.27 (inactive). In addition, in [2], the composite z-score was -0.0969.
Turning to `CN1C(=O)C2C=CC(C(O)c3ccccn3)N(Nc3ccccc3)C2C1=O` (stereo not given), the z-score in [1] was -0.434 (inactive); in test [3], 0.844 (inactive); in [4], 1.09 (inactive); in test [5] it was -0.197 (inactive); in test [6], 1.12 (inactive); in test [7] it was -0.669. In addition, the z-score in test [8] was -1.35 (inactive); in [9], -4.52 (inactive); in test [10], -2.9; in test [11], 0.169; in [12], -0.103; in test [13], -0.164. The z-score is -0.309 in [14]; 0.497 in test [15]; -0.562 in test [16]; -0.234 (inactive) in test [17]; 0.184 in [18]; 0.0223 in test [19]. In test [20], the z-score was -0.205 (inactive). The same compound displayed a composite z-score in test [2] of -0.093.
Regarding `CN1C=C(C(=O)OCCS(C)(=O)=O)C(C(=O)OCCS(C)(=O)=O)=CC(CCCO)=CC1C1CC1` (stereo not given), the z-score in test [1] was 1.07 (inactive); in test [3], 1.43 (inactive); in [4] it was 0.63 (inactive); in [5], 0.483 (inactive); in test [6], 0.16 (inactive); in [7] it was 0.471. In addition, the z-score in [8] was -2.51 (inactive); in [9], -1.07 (inactive); in [10] it was -1.38; in test [11], -0.731; in test [12], 0.197; in test [13], 1.23. Also, the z-score in [14] was 0.509; in test [15], 0.535; in test [16], 0.838; in [17], 0.448 (inactive); in test [18], 0.326; in [19], -1.09. Moreover, in [20], the z-score was 0.129 (inactive). Also, the composite z-score in test [2] amounted to 0.026.
In the case of `CC(C)CNC(=O)[C@@]1(c2ccc([N+](=O)[O-])cc2)CC(=O)N(CC23CC4CC(CC(C4)C2)C3)[C@@H]1c1ccc(CO)cc1`, the z-score was 2.76 (inactive) in test [1]; 2.75 (inactive) in test [3]; -0.14 (inactive) in test [4]; 0.856 (inactive) in test [5]; -0.36 (inactive) in [6]; 0.802 in test [7]. Also, the z-score is -0.129 (inactive) in [8]; -1.06 (inactive) in [9]; 0.965 in test [10]; -0.642 in test [11]; 1.57 in test [12]; -0.715 in test [13]. The z-score is -2.68 in test [14]; -3.66 in test [15]; 0.0331 in test [16]; 0.226 (inactive) in [17]; -1 in test [18]; 0.857 in test [19]. The z-score in [20] is -2.47 (inactive). This compound also registered a composite z-score in test [2] of 0.227.
